# Test results published in PubChem BioAssay (Tox21).
# Records with an inconclusive call do not appear. Unmarked numbers belong to inactive results. Unless noted, calls come from the whole dose curve; as a rule, active = well fitted curve in the direction sought with a large enough effect in the repeat runs; inconclusive = weak or mixed curves; inactive = no such curve, though single readings can be large; an effect the other way counts as inactive or inconclusive. Where a SMILES comes first, the peptide text is derived from it. [ ]: non-standard residue; d: D form. pGlu = O=C1CC[C@@H](C(=O)O)N1
# Assay: qHTS assay to identify small molecule antagonists of the TGF-beta/Smad signaling pathway - cell viability counter screen (AID 1346824); note: nearly all actives have a fitted effect of over 50% in size
# Details: SBE-bla HEK293T viability, CellTiter-Glo luminescence; series mostly up to 76.8 µM; viability change, negative = cytotoxic: at the top concentration
# Procedure, shortened: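 SBE-bla HEK 293T cells, incubated overnight, then compound plus 0.25 ng/mL TGF-beta1 (stock added) for 5 hr at 37 C. Viability was read in the same wells by CellTiter-Glo luminescence after 30 min at room temperature.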
# % is set by controls: 0 for no effect and ±100 for the full control effect.
row,SMILES,"viability change, negative = cytotoxic"
1,Clc1cc(Cl)cc(Cl)c1,21.6%
2,O=C1CCCCCCCCCCCCCCO1,16.2%
3,CCCO[Si](OCCC)(OCCC)OCCC,-2.5%
4,C=COCC1CCC(COC=C)CC1 (stereo not given),0.273%
5,O=Cc1cccc(Br)c1,-2.92%
6,C[N+](C)(CCOc1ccccc1)Cc1cccs1,-1.07% [at 35.3 µM]
7,CN1CCC(=C2c3ccccc3CCc3cccnc32)CC1,-4.88% [at 35.3 µM]
8,CCCCc1ccc2c(n1)[C@@H](c1ccc(OC)cc1C[C@H](C)C(=O)O)[C@H](C(=O)O)[C@H]2c1ccc2c(c1)OCO2,11.5%
9,CC(=O)c1ccc2ccccc2c1,0.37%
10,CC(C)c1ccc2ncccc2c1,7.7%
11,c1ccc(Cc2ccccc2)cc1,-7.75%
12,C=C(C)C(=O)OCC1CCCO1 (stereo not given),1.2%
13,CN(C)CCCN(C)CCCN(C)C,-7.58%
14,O=S(=O)(O)c1cc(O)c(O)c(S(=O)(=O)O)c1,1.43%
15,O=[N+]([O-])c1cncn1CCN1CCOCC1,4.18% [at 35.3 µM]
16,CCOC(=O)OC(C)OC1=C(C(=O)Nc2ccccn2)N(C)S(=O)(=O)c2ccccc21 (stereo not given),-2.48% [at 35.3 µM]
17,CCC(C)(CCCC(C)C)OC(C)=O (stereo not given),19%
18,CC1(C)[C@@H]2CC[C@@]1(C)[C@H](O)C2,1.27%
19,CCN[C@H]1C[C@H](C)S(=O)(=O)c2sc(S(N)(=O)=O)cc21,0.406% [at 35.3 µM]
20,O=CN(CCO)CCO,-9.13%

# Assay: qHTS assay to identify small molecule agonists of the TGF-beta/Smad signaling pathway - cell viability counter screen (AID 1346829); note: top concentration of the series differs between compounds; nearly all actives have a fitted effect of over 45% in size
# Details: SBE-bla HEK293T viability, CellTiter-Glo luminescence, 5 h; series mostly up to 76.8 µM; activity change, negative = cytotoxicity: at the top concentration
# Procedure, shortened: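 HEK 293T SBE-bla line, 5 hr compound exposure at 37 C, multiplexed CellTiter-Glo viability read by luminescence.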
row,SMILES,"activity change, negative = cytotoxicity"
1,CC1(C)OC[C@@H](COC(=O)CCc2ccc(OC[C@@H](O)CNCCNC(=O)N3CCOCC3)cc2)O1,-1.83% [at 35.3 µM]
2,CCC(C(=O)NC(=O)NC(C)=O)c1ccccc1 (stereo not given),9.6% [at 35.3 µM]
3,CC(C)(N)C#N,0.818%
4,CN1C(C)(C)CC(O)CC1(C)C,4.83%
5,O=C(c1ccccc1)C1(O)CCCCC1,-11.7%
6,[O-][n+]1cccc(CO)c1,9.98% [at 35.3 µM]
7,CCNC(=O)[C@@H]1CCCN1C(=O)[C@H](CCCN=C(N)N)NC(=O)[C@H](CC(C)C)NC(=O)CNC(=O)[C@H](Cc1ccc(O)cc1)NC(=O)[C@H](CO)NC(=O)[C@H](Cc1c[nH]c2ccccc12)NC(=O)[C@H](Cc1cnc[nH]1)NC(=O)[C@@H]1CCC(=O)N1 ([pGlu]HWSYGLRP-NHEt),0.612% [at 35.3 µM]
8,CC(C)CC(C)(N)C#N (stereo not given),-15.2%
9,O=C(O)CCSCCC(=O)O,7.96%
10,CC(COc1ccccc1)NN (stereo not given),-0.0448% [at 35.3 µM]
11,C=CC(=O)OCCCl,0.119%
12,NS(=O)(=O)Cc1noc2ccccc12,0.0484% [at 35.3 µM]
13,CCNS(=O)(=O)c1ccc(C)cc1,-22.7%
14,CC(=O)NC(=O)c1ccccc1O,8.35% [at 35.3 µM]
15,O=C(CO)[C@@H](O)[C@H](O)[C@H](O)CO,-9.08%
16,C=CC(C)(CCC=C(C)C)OC(=O)CC (stereo not given),3.3%
17,CN(C)[C@@H]1C(=O)C(C(=O)NCN2CCCC2)=C(O)[C@@]2(O)C(=O)C3=C(O)c4c(O)cccc4[C@@](C)(O)C3C[C@@H]12 (stereo not given in full),-0.0817% [at 35.3 µM]

row,SMILES,"activity change, negative = cytotoxicity"
1,Clc1cc(Cl)cc(Cl)c1,-21.8%
2,CCCO[Si](OCCC)(OCCC)OCCC,-5.18%
3,C=COCC1CCC(COC=C)CC1 (stereo not given),6.42%
4,O=Cc1cccc(Br)c1,1.8%
5,C[N+](C)(CCOc1ccccc1)Cc1cccs1,8.54% [at 35.3 µM]
6,CN1CCC(=C2c3ccccc3CCc3cccnc32)CC1,-8.93% [at 35.3 µM]
7,CCCCc1ccc2c(n1)[C@@H](c1ccc(OC)cc1C[C@H](C)C(=O)O)[C@H](C(=O)O)[C@H]2c1ccc2c(c1)OCO2,9.22%
8,CC(C)c1ccc2ncccc2c1,12.3%
9,c1ccc(Cc2ccccc2)cc1,10.6%
10,C=C(C)C(=O)OCC1CCCO1 (stereo not given),1.73%
11,CN(C)CCCN(C)CCCN(C)C,4.28%
12,O=S(=O)(O)c1cc(O)c(O)c(S(=O)(=O)O)c1,1.33%
13,O=[N+]([O-])c1cncn1CCN1CCOCC1,20.3% [at 35.3 µM]
14,CCOC(=O)OC(C)OC1=C(C(=O)Nc2ccccn2)N(C)S(=O)(=O)c2ccccc21 (stereo not given),5.08% [at 35.3 µM]
15,CCC(C)(CCCC(C)C)OC(C)=O (stereo not given),6.39%
16,CCN[C@H]1C[C@H](C)S(=O)(=O)c2sc(S(N)(=O)=O)cc21,2.58% [at 35.3 µM]
17,O=CN(CCO)CCO,0.101%

# Assay: qHTS assay to identify small molecule agonists of the TGF-beta/Smad signaling pathway (AID 1346859; active = well fitted activation curve with a large enough effect in the signal ratio in the repeat runs, not every such curve was filed as active; the % refers to the signal ratio)
# Details: SBE-bla HEK293T, TGF-beta/Smad beta-lactamase reporter, 5 h; series mostly up to 76.8 µM; activation: at the top concentration
# Procedure, shortened: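 Beta-lactamase reporter activity downstream of Smad binding elements was measured in stably transfected HEK 293T cells; compounds were incubated for 5 hr, substrate for 2 hr at room temperature.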
row,SMILES,activation
1,CC1(C)OC[C@@H](COC(=O)CCc2ccc(OC[C@@H](O)CNCCNC(=O)N3CCOCC3)cc2)O1,0.584% [at 35.3 µM]
2,CCC(C(=O)NC(=O)NC(C)=O)c1ccccc1 (stereo not given),1.09% [at 35.3 µM]
3,CC(C)(N)C#N,-2.99%
4,CN1C(C)(C)CC(O)CC1(C)C,1.25%
5,O=C(c1ccccc1)C1(O)CCCCC1,-2.25%
6,[O-][n+]1cccc(CO)c1,-0.494% [at 35.3 µM]
7,CCNC(=O)[C@@H]1CCCN1C(=O)[C@H](CCCN=C(N)N)NC(=O)[C@H](CC(C)C)NC(=O)CNC(=O)[C@H](Cc1ccc(O)cc1)NC(=O)[C@H](CO)NC(=O)[C@H](Cc1c[nH]c2ccccc12)NC(=O)[C@H](Cc1cnc[nH]1)NC(=O)[C@@H]1CCC(=O)N1 ([pGlu]HWSYGLRP-NHEt),1.58% [at 35.3 µM]
8,CC(C)CC(C)(N)C#N (stereo not given),-0.922%
9,O=C(O)CCSCCC(=O)O,0.737%
10,CC(COc1ccccc1)NN (stereo not given),0.444% [at 35.3 µM]
11,C=CC(=O)OCCCl,1.78%
12,NS(=O)(=O)Cc1noc2ccccc12,-1.7% [at 35.3 µM]
13,CCNS(=O)(=O)c1ccc(C)cc1,-0.656%
14,CC(=O)NC(=O)c1ccccc1O,-0.0748% [at 35.3 µM]
15,OCCCCCO,0.0939%
16,O=C(CO)[C@@H](O)[C@H](O)[C@H](O)CO,0.831%
17,C=CC(C)(CCC=C(C)C)OC(=O)CC (stereo not given),0.108%
18,CN(C)[C@@H]1C(=O)C(C(=O)NCN2CCCC2)=C(O)[C@@]2(O)C(=O)C3=C(O)c4c(O)cccc4[C@@](C)(O)C3C[C@@H]12 (stereo not given in full),-2.84% [at 35.3 µM]

row,SMILES,activation
1,Clc1cc(Cl)cc(Cl)c1,-2.54%
2,O=C1CCCCCCCCCCCCCCO1,0.37%
3,CCCO[Si](OCCC)(OCCC)OCCC,3.16%
4,C=COCC1CCC(COC=C)CC1 (stereo not given),-1.76%
5,O=Cc1cccc(Br)c1,-0.328%
6,CCCCc1ccc2c(n1)[C@@H](c1ccc(OC)cc1C[C@H](C)C(=O)O)[C@H](C(=O)O)[C@H]2c1ccc2c(c1)OCO2,0.113%
7,CC(=O)c1ccc2ccccc2c1,0.148%
8,CC(C)c1ccc2ncccc2c1,0.653%
9,c1ccc(Cc2ccccc2)cc1,5.17%
10,C=C(C)C(=O)OCC1CCCO1 (stereo not given),-2.36%
11,CN(C)CCCN(C)CCCN(C)C,-1.07%
12,O=S(=O)(O)c1cc(O)c(O)c(S(=O)(=O)O)c1,-3.98%
13,O=[N+]([O-])c1cncn1CCN1CCOCC1,6.11% [at 35.3 µM]
14,CCOC(=O)OC(C)OC1=C(C(=O)Nc2ccccn2)N(C)S(=O)(=O)c2ccccc21 (stereo not given),1.8% [at 35.3 µM]
15,CCC(C)(CCCC(C)C)OC(C)=O (stereo not given),-1.24%
16,CC1(C)[C@@H]2CC[C@@]1(C)[C@H](O)C2,3.5%
17,CCN[C@H]1C[C@H](C)S(=O)(=O)c2sc(S(N)(=O)=O)cc21,1.46% [at 35.3 µM]
18,O=CN(CCO)CCO,-1.11%
